About 12,000 (3.5%) of roughly 340,000 compounds were called active. Another 18% or so got no clear call; they are omitted. The sample holds actives, similar compounds and a random draw of the others, so the mix is not that of the screen. Unmarked numbers belong to inactive results. Calls come from the whole dose curve; as a rule, active = well fitted inhibition curve with a large enough effect; inconclusive = small, poorly fitted or top-dose-only effect, or another doubt; inactive = no such curve, though single readings can be large or run the other way.
Test: qHTS Assay for Inhibitors of Hepatitis C Virus (HCV)
Conditions: Huh7.5.1 HCVcc-Cre infection, luciferase reporter, 44 h; series mostly up to 41.8 µM; activity change, negative = inhibition: at the top concentration
Method in brief: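 Seed cells (1,000/well) for 4 h; treat with compound and infect with HCVcc-Cre, moi about 0.5. Incubate 44 h, then detect luciferase activity.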
% is set by controls: 0 for no effect and ±100 for the full control effect; potency is the fitted concentration of half-maximal effect.

| SMILES | activity change, negative = inhibition [%] | Potency |
| --- | --- | --- |
| O=C(COC(=O)c1ccc(F)c(S(=O)(=O)N2CCOCC2)c1)NCc1ccc2c(c1)OCO2 | -4.34 |  |
| CCOC(=O)c1sc2nc(SC)nc(-c3ccccc3)c2c1N | -1.48 |  |
| COc1ccc(-n2nc3c(N4CCC(C(=O)NCc5ccccc5)CC4)nnc(C)c3c2C)cc1 | -12.4 |  |
| CC(C)[C@@H](C(=O)OCC(=O)c1ccc2c(c1)NC(=O)CO2)N1C(=O)c2ccccc2C1=O | -2.05 |  |
| Cc1csc(SCC(=O)Nc2sccc2C#N)n1 | -12.8 |  |
| Cc1ccc(NC(=O)C2CC2)cc1S(=O)(=O)N1CCOCC1 | 7.05 |  |
| COc1ccc2nc3n(c(=O)c2c1)-c1cc(C)ccc1C(=O)NC3Cc1ccc(O)cc1 (stereo not drawn) | 15.7 |  |
| O=C(/C=C/c1cccc([N+](=O)[O-])c1)OCC(=O)N1CCOCC1 | -1.47 |  |
| COc1ccc(C(=O)NCC(=O)N/N=C/c2cccnc2)cc1 | 17.2 |  |
| Cc1cc(NC(=O)C(C)N2C(=O)c3ccccc3S2(=O)=O)no1 (stereo not drawn) | 2.31 |  |
| CC(Sc1ccccc1F)C(=O)Nc1cccc(S(=O)(=O)N2CCOCC2)c1 (stereo not drawn) | -2.13 |  |
| O=C(Nc1cccc(-c2cscn2)c1)C1CCN(Cc2ccsc2)CC1 | 5.5 |  |
| CC(=O)Nc1ccc(NC(=O)CS(=O)(=O)c2cn(CC(=O)N3CCCCC3)c3ccccc23)cc1 | 5.01 |  |
| CC1(C)C=Cc2c(ccc3c2OC[C@@H](c2ccc(O)cc2O)C3)O1 | -7.33 |  |
| Cc1ccc2c(c1)c1ncn(Cc3ccc(F)cc3)c(=O)c1n2C | -22.6 |  |
| O=c1[nH]c(N2CCOCC2)nc2ccccc12 | 9.82 |  |
| CCOC(=O)N1CCN(C(c2cccnc2)c2ccc3cccnc3c2O)CC1 (stereo not drawn) | -17.6 |  |
| CCOc1ccc2ccccc2c1/C=N/NC(=O)c1c(C)cc(C)[nH]c1=O | -20.3 |  |
| CC(=O)OC1CCC2(C)C(=CCC3C4CC(=O)N(O)C(=O)C4(C)CCC32)C1 (stereo not drawn) | 11.9 |  |
| COc1ccc(NS(=O)(=O)c2ccc(C(=O)Nc3c(C)n(C)n(-c4ccccc4)c3=O)cc2)cc1 | 23.2 |  |
| CCOC(=O)C(=Cc1ccccc1OC)C(=O)OCC |  | 25.1 µM (active) |
| O=S(=O)(Nc1ccc2ccccc2c1)N1CCCCC1 | -21.3 |  |
| C=CCOc1cccc(C2C(C(=O)c3ccc(C)o3)=C(O)C(=O)N2CCCn2ccnc2)c1 (stereo not drawn) | 12.5 |  |
| CCOC(=O)c1ccc(NC(=O)Cn2nnc(-c3ccc(C)cc3)n2)cc1 | -24.7 |  |
| Cc1cc(OCc2cc(C(=O)NCc3cc(C(C)C)no3)no2)cc(C)c1Cl | 5.78 |  |
| O=C(COC(=O)c1cc(S(=O)(=O)N2CCOCC2)ccc1Cl)NCCc1ccccc1 | 5.53 |  |

| SMILES | activity change, negative = inhibition [%] | Potency |
| --- | --- | --- |
| COc1ccccc1C(=O)Nc1ccc(OCC(=O)N2CCCCC2)cc1 | 9.06 |  |
| CCCN(CC(=O)Nc1ccccc1C)C(=O)c1ccc2[nH]c3c(c2c1)CC(C)CC3 (stereo not drawn) | -29.8 |  |
| Cc1nc(/N=C(\N)NC(=O)NC2CCCCC2)nc2ccccc12 |  | 11.2 µM (active) |
| CCOC(=O)c1cc(-c2ccccc2C)n(Cc2cc(C)no2)n1 | -15.8 |  |
| COc1cc(/C=C/C(=O)OCC(=O)NC2CC2)cc(OC)c1OC | -13.3 |  |
| O=C(Nc1ccccc1Cl)Nn1cnnc1 | 22.4 |  |
| CCOC(=O)c1c(NC(=S)NC(=O)c2ccco2)sc2c1CCCC2 | -9.06 |  |
| CCCCc1ccc(NC(=O)CN2C(=O)NC(Cc3ccccc3)C2=O)cc1 (stereo not drawn) | -11.5 |  |
| CC(C)c1cc(N=O)cc(C(C)C)c1O | 15 |  |
| Nc1ccccc1Sc1ccc(C(F)(F)F)cc1[N+](=O)[O-] | -1.94 |  |
| Cc1ccc(NC(=O)COC(=O)C2CC2)cc1S(=O)(=O)N1CCOCC1 | 11 |  |
| CCN(CC)P(=O)(Nc1ccc(SC(F)F)cc1)c1ccc(N(C)C)cc1NC(=O)c1ccco1 (stereo not drawn) |  | 22.4 µM (active) |
| S=C(NCC1CCCO1)N1CCN(c2ccc(Cl)c(Cl)c2)CC1 (stereo not drawn) |  | 10 µM (active) |
| CCN(C(=O)CN1C(=O)/C(=C/c2ccc(F)cc2)SC1=S)C1CCS(=O)(=O)C1 (stereo not drawn) | 3.32 |  |
| CCOc1ccc(NC(=O)Nc2cc(C)on2)cc1 | 0.646 |  |
| O=C(CCC(=O)c1ccccc1)NCc1cccc(C(F)(F)F)c1 | -0.719 |  |
| Cc1nn(C)cc1/C=N/NC(=O)c1sc2ccccc2c1Cl | -3.97 |  |
| COc1ccc(CNC(=O)C2CCN(S(=O)(=O)N3CCOCC3)CC2)cc1 | 14.1 |  |
| CCCCC(C(=O)OCC(=O)c1ccc(OC)cc1)N1C(=O)c2ccccc2C1=O (stereo not drawn) | -29.6 |  |
| CN(CC(=O)NCc1cccnc1)S(=O)(=O)c1cc(Cl)ccc1Cl | -1.4 |  |
| CCN1C(=O)/C(=C\N2CCN(c3cccc(Cl)c3)CC2)SC1=S | -4.91 |  |
| COCCCNC(=O)CSc1nc2ccc(N3CCOCC3)cc2c(=O)n1CCc1ccccc1 | 16.8 |  |
| CC(C)c1cc(C(=O)N/N=C/C(Br)=C/c2ccccc2)n[nH]1 |  | 22.4 µM (active) |
| Cc1ccc(NC(=O)C(C)OC(=O)Cc2c[nH]c3ccccc23)cc1S(=O)(=O)N1CCOCC1 (stereo not drawn) | -6.29 |  |
| C#CCOCCOCCOCCNc1nc(N2CCN(C(=O)[C@H](CCC(=O)O)n3cc(CN)nn3)CC2)nc(N2CCN(C(=O)[C@H](CCC(=O)O)n3cc(CN)nn3)CC2)n1 | 11.3 |  |
| CCOC(=O)C1(CCOc2ccccc2)CCN(Cc2cc(OC)c(O)cc2Cl)CC1 |  | 11.2 µM (active) |

| SMILES | activity change, negative = inhibition [%] | Potency |
| --- | --- | --- |
| CC1CCCCC12NC(=O)N(CC(=O)N1CCN(c3ccccc3)CC1)C2=O (stereo not drawn) | -9.42 |  |
| Cc1nn(Cc2ccccc2)c(C)c1C(=O)NCCN1C(=O)S/C(=C\c2ccc(F)cc2)C1=O | -17.6 |  |
| C[C@H]1CN([C@@H](C)CO)C(=O)Cc2cc(NS(C)(=O)=O)ccc2O[C@@H]1CN(C)CC1CC1 | 15.9 |  |
| Cc1ccccc1OCC(O)CN1CCN(c2ccccn2)CC1 (stereo not drawn) | 1.82 |  |
| CCOc1cc(N2CCOCC2)c(OCC)cc1NC(=O)COC(=O)[C@H](Cc1c[nH]c2ccccc12)NC(C)=O | 18.6 |  |
| COc1ccccc1OCCn1c(SCC(N)=O)nc2ccccc21 | 7.46 |  |
| COCCn1cnnc1SCC(=O)Nc1cccc(S(=O)(=O)N2CCCCC2)c1 | -6.89 |  |
| COc1ccc(NC(=O)CCNC(=O)Cn2cnc3sc4c(c3c2=O)CCCC4)cc1OC | 13.8 |  |
| COc1ccc(S(=O)(=O)N2CCOCC2)cc1NC(=O)CSc1nnc(NC2CC2)s1 | 6.7 |  |
| COc1ccc(S(=O)(=O)N2CCOCC2)cc1NC(=O)Cc1c(F)cccc1Cl | -2.06 |  |
| CN(C)CCNC(=O)/C(=C/c1cccc([N+](=O)[O-])c1)NC(=O)c1ccccc1 | 15.7 |  |
| O=C(COc1ccc(Cl)cc1)N1CCN(S(=O)(=O)c2ccc(Cl)cc2)CC1 | 7.75 |  |
| C/C(CC(=O)Nc1ccc(N(C)C)cc1)=N\NC(=O)c1ccccc1F | 1.05 |  |
| NS(=O)(=O)c1ccc(CNC(=S)NC(=O)c2ccco2)cc1 | 13.4 |  |
| CCCCN1C(N)=NC[C@@H]1CC1CCCCC1 | 17 |  |
| C/C(=N\NC(=O)Cc1ccc(Cl)cc1)c1ccccn1 |  | 7.08 µM (active) |
| O=C(COC(=O)c1ccc([N+](=O)[O-])o1)NC12CC3CC(CC(C3)C1)C2 | 7.78 |  |
| CCOC(=O)c1c(NC(=O)C(C)Sc2c[nH]c3ccccc23)sc2c1CCC2 (stereo not drawn) |  | 11.2 µM (active) |
| CCOC(=O)/C=C/c1ccc(C(F)(F)F)cc1S(=O)(=O)NC(C)(C)C | 4.83 |  |
| O=S(=O)([N-]c1nc2ccccc2nc1-[n+]1ccc(Cc2ccccc2)cc1)c1ccc(Br)s1 |  | 3.55 µM (active) |
| O=C(NCCN1CCN(Cc2ccccc2)CC1)c1cc2c(=O)[nH]c3ccccc3c2s1 |  | 12.6 µM (active) |
| COc1ccc(CC(=O)N/N=C(\C)c2ccccn2)cc1 | -28.1 |  |
| Cc1ccc(SCC(=O)c2cc(C)c(OC(=S)N(C)C)c(C)c2)cc1 |  | 11.2 µM (active) |
| CCCCN1C(=O)C(=O)N(CC(=O)Nc2cccc(C(C)=O)c2)C1=O | 11.1 |  |
| O=C1C=C(c2ccnc3cc(Cl)ccc23)C[C@@H](c2ccc3c(c2)OCO3)C1 |  | 3.16 µM (active) |
| C=CCCC(=O)Nc1nc(C)c(-c2csc(Nc3ccc(Cl)cc3)n2)s1 |  | 11.2 µM (active) |

| SMILES | activity change, negative = inhibition [%] | Potency |
| --- | --- | --- |
| O=C(NC1CCCCC1)c1ccc2c(=O)n(CC3CCCO3)c(=O)[nH]c2c1 (stereo not drawn) | 10.9 |  |
| CCCCNC(=O)C(C)N(CCN(C)C)C(=O)CCCCCN1C(=O)NC(c2ccc(Cl)cc2)C(C(=O)OCc2ccccc2)=C1C (stereo not drawn) |  | 11.2 µM (active) |
| Cc1nc(C)c(-c2csc(NCCc3ccccc3)n2)s1 |  | 2.82 µM (active) |
| COc1cc2c(cc1OC)C(c1ccncc1)CC(=O)N2 (stereo not drawn) | 29.9 |  |
| CCN(CC)S(=O)(=O)c1ccc(Cl)c(C(=O)NCCN2CCOCC2)c1 | -1.51 |  |
| Cc1cc(C)n(CC(O)COc2ccc(C(C)(C)C)cc2)n1 (stereo not drawn) | 12.2 |  |
| O=C(CCC(=O)N1CCN(S(=O)(=O)c2ccc(Cl)cc2)CC1)NCc1cccc(C(F)(F)F)c1 |  | 11.2 µM (active) |
| COc1cccc(NC(=O)C(=O)c2cn(CC(=O)N3CCOCC3)c3ccccc23)c1 |  | 11.2 µM (active) |
| CC(CC(=O)Nc1cc(C(F)(F)F)ccc1Cl)c1ccccc1 (stereo not drawn) | -7.71 |  |
| COc1ccc(C(=O)Nc2cccc(/C=C(/CCC(=O)O)c3nc4ccccc4s3)c2)cc1 | 10.6 |  |
| CN(C)C(=O)c1coc2nc3ccccc3nc12 | -10.9 |  |
| Nc1cc(N)nc(SCC(=O)Nc2cccc(S(=O)(=O)N3CCCCC3)c2)n1 | 0.0012 |  |
| OCC1(Cc2ccccc2)CCN(Cc2cc3ccccc3o2)CC1 | 1.23 |  |
| O=C(N/N=C/c1ccc2c(c1)OCO2)c1ccc(Cn2cc([N+](=O)[O-])cn2)o1 | 5.24 |  |
| Cc1sc(NC(=O)C2=COCCO2)c(C#N)c1C | 14.2 |  |
| COc1ccc(OCCCON2C(=O)c3ccccc3C2=O)cc1 | 5.92 |  |
| CON(C)S(=O)(=O)c1ccc2c(c1)NC(=O)C1CCCN21 (stereo not drawn) |  | 8.91 µM (active) |
| CCOc1ccc(NC(=O)Nc2cc(C)ccc2OC)cc1 |  | 11.2 µM (active) |
| CCCCn1c(N)c(N(CC(C)C)C(=O)c2cccc(S(=O)(=O)N3CC(C)OC(C)C3)c2)c(=O)[nH]c1=O (stereo not drawn) | -10.1 |  |
| CC(=O)NCCC(=O)Nc1nc(-c2ccc3c(c2)OCCO3)cs1 | -11.8 |  |
| CCCC(O)(c1ccccc1)C(c1ccccc1)c1ccccn1 (stereo not drawn) | 4.16 |  |
| Cc1cc(NC(=O)CSC2=NS(=O)(=O)c3cc(Cl)ccc3N2)no1 | 1.9 |  |
| COc1cc(OC)cc(C(=O)NC(C(=O)N2CCC2)C(C)C)c1 (stereo not drawn) | -12.1 |  |
| CC(Sc1nncn1C)C(=O)NCCC1=CCCCC1 (stereo not drawn) | 14.8 |  |
| Cc1ccc(C(=O)N/C(=C/c2ccc(-c3cccc([N+](=O)[O-])c3)o2)C(=O)NCCCN(C)C)cc1 |  | 11.2 µM (active) |
